Results on 21 molecules are retold here after article PMC9911399, “Two distinct binding modes provide the RNA-binding protein RbFox with extraordinary sequence specificity”.

Changes are numbered by the printed parent chain; changes in the protein carry UniProt numbers. Whole data set: some 16,000 sequences, median “ka relative to ugcaugu” near 0.0091, cut for the highest 2% near 0.032. This is one part of a sample in which the highest values are shown more often than they occur.

T1: RBFOX1 RRM (Homo sapiens, UniProt Q9NWB1 109-208)
T1 sequence: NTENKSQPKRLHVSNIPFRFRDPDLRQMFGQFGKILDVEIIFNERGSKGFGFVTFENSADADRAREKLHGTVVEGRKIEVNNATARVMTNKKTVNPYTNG

B1: CAUGGAC (DNA:RNA)
RNA: GGGAGACCGGAAUUCAGAUUGUCCCAUGGACUUAAAUCCCGUCGUAGCCACCA
DNA 1: CAATCTGAATTCCGGTCTCCC
DNA 2: TGGTGGCTACGACGGGATT
B2: CUAAAAA (DNA:RNA)
RNA: B1 RNA with A26U, U27A, G28A, G29A, C31A
DNA 1: CAATCTGAATTCCGGTCTCCC
DNA 2: TGGTGGCTACGACGGGATT
B3: GGAGUAG (DNA:RNA)
RNA: B1 RNA with C25G, A26G, U27A, G29U, C31G
DNA 1: CAATCTGAATTCCGGTCTCCC
DNA 2: TGGTGGCTACGACGGGATT
B4: GUCCUCG (DNA:RNA)
RNA: GGGAGACCGGAAUUCAGAUUGUCCGUCCUCGUUAAAUCCCGUCGUAGCCACCA
DNA 1: CAATCTGAATTCCGGTCTCCC
DNA 2: TGGTGGCTACGACGGGATT
B5: UCGCUCC (DNA:RNA)
RNA: B4 RNA with G25U, U26C, C27G, G31C
DNA 1: CAATCTGAATTCCGGTCTCCC
DNA 2: TGGTGGCTACGACGGGATT
B6: UCGCUCG (DNA:RNA)
RNA: B4 RNA with G25U, U26C, C27G
DNA 1: CAATCTGAATTCCGGTCTCCC
DNA 2: TGGTGGCTACGACGGGATT
B7: UCCUCGC (DNA:RNA)
RNA: B1 RNA with C25U, A26C, U27C, G28U, G29C, A30G
DNA 1: CAATCTGAATTCCGGTCTCCC
DNA 2: TGGTGGCTACGACGGGATT
B8: UCGCUUG (DNA:RNA)
RNA: B4 RNA with G25U, U26C, C27G, C30U
DNA 1: CAATCTGAATTCCGGTCTCCC
DNA 2: TGGTGGCTACGACGGGATT
B9: UCGUCGC (DNA:RNA)
RNA: B1 RNA with C25U, A26C, U27G, G28U, G29C, A30G
DNA 1: CAATCTGAATTCCGGTCTCCC
DNA 2: TGGTGGCTACGACGGGATT
B10: UUCGUAA (DNA:RNA)
RNA: B4 RNA with G25U, C28G, C30A, G31A
DNA 1: CAATCTGAATTCCGGTCTCCC
DNA 2: TGGTGGCTACGACGGGATT
B11: GCGAAUA (DNA:RNA)
RNA: B4 RNA with U26C, C27G, C28A, U29A, C30U, G31A
DNA 1: CAATCTGAATTCCGGTCTCCC
DNA 2: TGGTGGCTACGACGGGATT
B12: AGCUUAC (DNA:RNA)
RNA: B1 RNA with C25A, A26G, U27C, G28U, G29U
DNA 1: CAATCTGAATTCCGGTCTCCC
DNA 2: TGGTGGCTACGACGGGATT
B13: UGACUUU (DNA:RNA)
RNA: B4 RNA with G25U, U26G, C27A, C30U, G31U
DNA 1: CAATCTGAATTCCGGTCTCCC
DNA 2: TGGTGGCTACGACGGGATT
B14: CAUGUCC (DNA:RNA)
RNA: B1 RNA with G29U, A30C
DNA 1: CAATCTGAATTCCGGTCTCCC
DNA 2: TGGTGGCTACGACGGGATT
B15: CUAGAAU (DNA:RNA)
RNA: B1 RNA with A26U, U27A, G29A, C31U
DNA 1: CAATCTGAATTCCGGTCTCCC
DNA 2: TGGTGGCTACGACGGGATT
B16: UAGUAGC (DNA:RNA)
RNA: B1 RNA with C25U, U27G, G28U, G29A, A30G
DNA 1: CAATCTGAATTCCGGTCTCCC
DNA 2: TGGTGGCTACGACGGGATT
B17: UAGCUCC (DNA:RNA)
RNA: B4 RNA with G25U, U26A, C27G, G31C
DNA 1: CAATCTGAATTCCGGTCTCCC
DNA 2: TGGTGGCTACGACGGGATT
B18: UAGCCCG (DNA:RNA)
RNA: B4 RNA with G25U, U26A, C27G, U29C
DNA 1: CAATCTGAATTCCGGTCTCCC
DNA 2: TGGTGGCTACGACGGGATT
B19: UCCUAGC (DNA:RNA)
RNA: B1 RNA with C25U, A26C, U27C, G28U, G29A, A30G
DNA 1: CAATCTGAATTCCGGTCTCCC
DNA 2: TGGTGGCTACGACGGGATT
B20: UAGCUUG (DNA:RNA)
RNA: B4 RNA with G25U, U26A, C27G, C30U
DNA 1: CAATCTGAATTCCGGTCTCCC
DNA 2: TGGTGGCTACGACGGGATT
B21: UAGCUCG (DNA:RNA)
RNA: B4 RNA with G25U, U26A, C27G
DNA 1: CAATCTGAATTCCGGTCTCCC
DNA 2: TGGTGGCTACGACGGGATT

The assay deals with T1, RBFOX1 RRM. Briefly: EMSA; HiTS-Eq, 1 nM pool, 10 min; buffer printed only for the single-RNA assays: 10 mM Tris pH 7.5, 150 mM NaCl, 3.4 mM EDTA, 0.001% NP-40, 30 C. Conditions: tags: His6 N-terminal (pET28a); label: 5' 32P. The essentials:
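A pool of RNA with 7 randomized nucleotides, 5′-radiolabelled and with DNA-annealed flanks, was equilibrated at 1 nM for 10 min in 50 µL with purified RbFox RRM, wild type or mutant, across increasing protein concentrations. Free RNA was separated by 8% native PAGE, excised, reverse-transcribed, barcoded by PCR and sequenced. Relative association constants were obtained from read-count changes of each RNA species versus the control reaction and normalised to the cognate motif.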
For orientation: In EMSA bound probe runs differently from free probe, usually more slowly.
On to B1, for which the binding signal was 0.00577 KA relative to UGCAUGU.
For the molecule B2, the binding signal was 0.000629 KA relative to UGCAUGU.
To B3 belongs 0.0152 KA relative to UGCAUGU.
To B4 belongs 0.0155 KA relative to UGCAUGU; to B5, 0.0108 KA relative to UGCAUGU; to B6, 0.0321 KA relative to UGCAUGU.
Turning to B7, the binding signal is 0.00514 KA relative to UGCAUGU.
To B8 belongs 0.0368 KA relative to UGCAUGU; to B9, 0.0113 KA relative to UGCAUGU.
Under B10 stands 0.00742 KA relative to UGCAUGU; under B11, 0.0051 KA relative to UGCAUGU; under B12, 0.00674 KA relative to UGCAUGU.
As for B13, the binding signal was 0.0147 KA relative to UGCAUGU.
To B14 belongs 0.00562 KA relative to UGCAUGU; to B15, 0.00687 KA relative to UGCAUGU; to B16, 0.0177 KA relative to UGCAUGU.
Under B17 stands 0.00512 KA relative to UGCAUGU; under B18, 0.0123 KA relative to UGCAUGU; under B19, 0.0075 KA relative to UGCAUGU.
In the case of B20, the binding signal is 0.0445 KA relative to UGCAUGU.
Under B21 stands 0.0341 KA relative to UGCAUGU.
